Screening data: PubChem, National Center for Advancing Translational Sciences (NCATS)
HPGD block = inhibitors of human 15-hydroxyprostaglandin dehydrogenase (HPGD). purified HPGD, NADH fluorescence kinetic, PGE2 substrate. actives 4.3% (n = 150,000). P15428. Potency, µM, without a hit: at the top dose activity change, negative = inhibition, most hits filed as inhibitors; also: potency is read from the fitted curve at half-maximal effect; % is scaled to controls: 0 for no effect and ±100 for the full control effect
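20 nM HPGD preincubated 15 min at room temperature with compound in 50 mM Tris-HCl pH 8, 0.01% Tween 20. Started with 1 mM NAD+ and 30 uM prostaglandin E2; NADH fluorescence (360/450 nm) read 5 times over 30-s intervals, last minus first.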
ALDH1A1 block = inhibitors of human aldehyde dehydrogenase 1A1 | actives 7.3% (n = 220,000) | Purified ALDH1A1, NADH fluorescence, propionaldehyde substrate | P00352 | Potency, µM (top dose mostly 75.3 µM), for the others: at the highest dose activity, negative = inhibition, most hits filed as inhibitors;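 also: potency is read from the fitted curve at half-maximal effect; plate controls were no enzyme wells and a reference inhibitor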
HTT ATP protect = protects HTT-Q103 PC12 cells, measured by ATP; PC12 HTT-Q103 induced, cytoprotection, ATP luminescence, 40 h; Potency, µM (titrated, usually from 56.4 µM), for inactives: cytoprotection (ATP increase), hits mostly activators; actives 0.14% (n = 230,000); AID 1471; active = well fitted curve in the direction sought with a large enough effect; inconclusive = small, poorly fitted or top-dose-only effect, or another doubt; inactive = no such curve, though single readings can be large; an effect the other way counts as inactive or inconclusive; also: potency is read from the fitted curve at half-maximal effect; % of control where 0% means no effect; nearly all actives have a fitted effect of over 45% in size
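Compounds added alongside 100 nM tebufenozide, which induces toxic Q103 huntingtin exon 1-GFP in stable PC12 cells; surviving cells quantified by luminescent ATP measurement. Medium: phenol red-free DMEM, 5% equine and 5% calf serum.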
HttQ103 aggreg = inhibitors of mutant huntingtin aggregate formation in PC12 cells | PC12 HttQ103-GFP aggregates, Acumen cytometry, 40 h | Potency, µM (series often up to 46.1 µM), inactives show top-dose activity change, negative = inhibition, most hits filed as inhibitors | actives 1.1% (n = 220,000); active = well fitted curve in the direction sought with a large enough effect; inconclusive = small, poorly fitted or top-dose-only effect, or another doubt; inactive = no such curve, though single readings can be large; an effect the other way counts as inactive or inconclusive; also: potency is read from the fitted curve at half-maximal effect; % is scaled to controls: 0 for no effect and ±100 for the full control effect; nearly all actives have a fitted effect of over 60% in size
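Using laser scanning cytometry, GFP-positive aggregates were counted after lysis of PC12 cells induced with 100 nM tebufenozide to express HTT exon 1 Q103–GFP. Compounds were tested in titration.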
RGS12 GoLoco inh = blocks human Gai1 binding to RGS12 GoLoco peptide, red readout | P63096 | Gai1:RGS12 GoLoco peptide FP, rhodamine, 10 min | Potency, µM (doses to about 61.6 µM), for the others: at the top dose activity, negative = inhibition, actives largely listed as inhibitors | actives 0.44% (n = 230,000); active = well fitted inhibition curve with a large enough effect, not every such curve was filed as active; inactive = no such curve, though single readings can be large or run the other way; also: potency is read from the fitted curve at half-maximal effect; % is scaled to controls: 0 for no effect and ±100 for the full control effect; nearly all actives have a fitted effect of over 30% in size
Target sequence (P63096 whole entry, looked up): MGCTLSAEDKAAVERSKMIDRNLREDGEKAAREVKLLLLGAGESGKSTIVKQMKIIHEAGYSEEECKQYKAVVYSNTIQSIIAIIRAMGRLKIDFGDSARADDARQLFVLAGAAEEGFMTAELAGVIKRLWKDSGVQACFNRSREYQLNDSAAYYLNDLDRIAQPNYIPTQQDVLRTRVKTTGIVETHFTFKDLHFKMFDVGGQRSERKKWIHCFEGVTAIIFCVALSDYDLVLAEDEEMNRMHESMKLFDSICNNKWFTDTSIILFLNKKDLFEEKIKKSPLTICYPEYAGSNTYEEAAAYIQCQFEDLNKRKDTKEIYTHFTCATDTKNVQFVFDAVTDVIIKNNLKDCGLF
PNC inhibitor = inhibitors of perinucleolar compartment assembly; AID 2417; actives 3.1% (n = 140,000); PC3M PTB-GFP, PNC prevalence imaging, 16 h; hits give low values; activity change (PNC), negative = inhibition, % at 10 µM;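 active = readout at or below -70, meaning at least 70% loss of cells showing the perinucleolar compartment, a nuclear body marking cancer cells; inconclusive = readout between -30 and a set limit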;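 also: plate controls were DMSO wells for no effect and camptothecin positive control wells for full effect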
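PC3M cells stably expressing PTB-GFP, 750–1000 cells/well, treated 16 h at 37 °C with compound (23 nl of library stock), in duplicate. After paraformaldehyde fixation and Hoechst stain, imaged at 20x; PNC prevalence scored by image analysis.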
Starred values were filed as active, the others as inactive; [ ] = another dose, or the depositor's remark. The list is not random: actives were taken first. Their share in the collection is about 11%. Unless noted, calls follow the shape of the dose curve; as a rule, active = well fitted inhibition curve with a large enough effect (not every such curve was filed as active); inconclusive = small, poorly fitted or top-dose-only effect, or another doubt; inactive = no such curve, though single readings can be large or run the other way.

`COCCN(C(=S)Nc1c(C)cc(C)cc1C)C(C)c1cccnc1` (stereo not drawn) gave HPGD block 7.9µM*, ALDH1A1 block inconclusive, HTT ATP protect 19%[10 µM], HttQ103 aggreg 27%, RGS12 GoLoco inh 4% and PNC inhibitor -12.
CCOc1ccc(C2c3[nH]c4ccccc4c3CCN2C(=O)Cn2cncn2)cc1 (stereo not drawn) was read as ALDH1A1 block 10%, HTT ATP protect -18%[10 µM], HttQ103 aggreg -3%[9.22 µM] and RGS12 GoLoco inh 4%.
For C(=C/c1ccccc1)/CN1CCN(C(c2ccccc2)c2ccccc2)CC1 the results were HPGD block -13%, ALDH1A1 block -7%[20.9 µM], HTT ATP protect -65%[17.1 µM], HttQ103 aggreg 6%[20.6 µM] and RGS12 GoLoco inh 5%[21.6 µM].
CC(=O)c1cc(F)c(N2CCN(C(=O)Cc3ccccc3)CC2)cc1C was read as HPGD block 22µM*, ALDH1A1 block 8.9µM*, HTT ATP protect -4%[0.074 µM], HttQ103 aggreg 11%, RGS12 GoLoco inh 9% and PNC inhibitor 7.
Screening CC1CCC(C(C)C)C(OC(=O)C[n+]2cc(-c3ccc(Cl)cc3)n3c2CCCCC3)C1 (stereo not drawn) returned ALDH1A1 block 9%, HTT ATP protect 3%[10 µM], HttQ103 aggreg 13µM* and RGS12 GoLoco inh -4%.
Screening O=C(NN1CCN(Cc2ccccc2)CC1)c1ccc(N2CCOCC2)c([N+](=O)[O-])c1 returned ALDH1A1 block 2.2µM*, HTT ATP protect -15%, HttQ103 aggreg 8% and RGS12 GoLoco inh -3%.
`COc1cc2oc(=O)cc(-c3ccc(-c4sccc4C=O)cc3)c2c(OC)c1OC` gave HPGD block -11%, ALDH1A1 block -7%, HTT ATP protect -37% and RGS12 GoLoco inh 1%.
CCOC(=O)c1sc(NC(=O)CCN2CCCCCC2)c(C(=O)OCC)c1C was read as ALDH1A1 block 2.5µM*, HTT ATP protect -59%, HttQ103 aggreg 31% and RGS12 GoLoco inh 8%.
Screening COc1ccc(CNC(=O)c2c(-c3cc(Cl)c(OC)c(Cl)c3)noc2C)cc1 returned HPGD block -7%, ALDH1A1 block 0.045µM*, HTT ATP protect -30%, HttQ103 aggreg -18%, RGS12 GoLoco inh 1% and PNC inhibitor 22.
For COc1ccccc1-c1nnc2sc(COc3ccc(Cl)cc3)nn12 the results were HPGD block -24%, ALDH1A1 block 11%, HTT ATP protect -22%[0.074 µM], HttQ103 aggreg inconclusive, RGS12 GoLoco inh 6% and PNC inhibitor 21.
CCOC(=O)c1oc2ccc(S(=O)(=O)n3nc(-c4ccccc4)cc3N)cc2c1C was read as HPGD block -14%, ALDH1A1 block 11%, HTT ATP protect -38%, HttQ103 aggreg 10µM*, RGS12 GoLoco inh 5% and PNC inhibitor 21.
For C=CCCCCCCC=C the results were HPGD block -1%, ALDH1A1 block -11%, HTT ATP protect -59% and RGS12 GoLoco inh 1%.
Cc1ccsc1C(=O)Nc1ccc(F)c([N+](=O)[O-])c1 was read as HPGD block -18%, ALDH1A1 block -2%, HTT ATP protect 26%[10 µM], HttQ103 aggreg 24%, RGS12 GoLoco inh -3% and PNC inhibitor -81*.
`CCCCN(CCCNc1ncnc2nc[nH]c12)c1ccccc1` gave HPGD block -5%, ALDH1A1 block -2%, HTT ATP protect -18%, HttQ103 aggreg 13%, RGS12 GoLoco inh -17% and PNC inhibitor 31.
For COc1cc([C@H](O)CO)ccc1O the results were HTT ATP protect 5%[1.9 µM].
Screening c1ccc(CNc2ccnc(-c3ccoc3)n2)cc1 returned HPGD block -18%, ALDH1A1 block 0%, HTT ATP protect -3% and RGS12 GoLoco inh 14%.
For CCN(CC)c1ccc(/C=C/C(=O)C2C(=O)C=C(C)OC2=O)cc1 (stereo not drawn) the results were ALDH1A1 block 18µM*, HTT ATP protect -106%, HttQ103 aggreg inconclusive and RGS12 GoLoco inh inactive.
